# Where “and” joins values, the source holds several entries; their conditions need not be identical. Equal values may be shown once. Results filed as inconclusive are left out. Calls of active or inactive are those of the source. Unless noted, calls follow the shape of the full dose curve.
# Biological target: Cytochrome P450 2C9 (Homo sapiens) (UniProt P11712)
# Experiment: Cytochrome P450 family 2 subfamily C member 9 (CYP2C9) small molecule antagonists: luciferase biochemical (cell-free) qHTS assay (AID 1645842; active = well fitted inhibition curve with a large enough effect in the repeat runs; also: nearly all actives have a fitted effect of over 55% in size; also: potency is read from the fitted curve at half-maximal effect; as to activity change, negative = inhibition: % is scaled to controls: 0 for no effect and ±100 for the full control effect)
# Settings: P450-Glo CYP2C9 enzyme assay, luciferin luminescence; series mostly up to 57.4 µM
# Procedure, shortened: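 Luminescence, after 20 min with luciferin detection reagent, reflected CYP2C9 turnover during a 1 h NADPH-driven reaction at 37C. Enzyme-substrate mix contained 0.4% bovine serum albumin and was preincubated with compound 10 min at room temperature.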
# Chain of Cytochrome P450 2C9 (Homo sapiens) (P11712 whole entry, looked up): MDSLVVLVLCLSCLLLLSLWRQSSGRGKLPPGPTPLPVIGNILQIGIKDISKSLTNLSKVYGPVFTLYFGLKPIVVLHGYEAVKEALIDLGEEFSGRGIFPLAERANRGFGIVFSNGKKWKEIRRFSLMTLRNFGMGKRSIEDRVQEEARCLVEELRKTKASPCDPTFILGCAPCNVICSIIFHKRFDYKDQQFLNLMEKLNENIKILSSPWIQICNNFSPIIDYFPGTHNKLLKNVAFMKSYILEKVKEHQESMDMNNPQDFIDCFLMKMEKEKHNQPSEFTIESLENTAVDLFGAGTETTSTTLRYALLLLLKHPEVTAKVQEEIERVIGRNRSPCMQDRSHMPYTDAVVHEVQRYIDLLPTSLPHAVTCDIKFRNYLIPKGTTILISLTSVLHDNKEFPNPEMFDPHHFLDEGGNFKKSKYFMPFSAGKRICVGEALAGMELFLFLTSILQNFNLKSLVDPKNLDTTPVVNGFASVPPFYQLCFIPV
row,SMILES,Potency
1,CC(Cc1ccccc1)NC=O (centres undefined),inactive
2,O=C1C2CC=CCC2C(=O)N1SC(Cl)(Cl)Cl (centres undefined),6.74 µM (active)
3,CCCCCOc1cc2c(cc1-c1cc(/C=C/C(=O)O)ccc1O)C(C)(C)CCC2(C)C,12 µM (active)
4,C[C@H](NC(=O)Cc1cc(F)cc(F)c1)C(=O)N[C@@H]1N=C(c2ccccc2)c2ccccc2N(C)C1=O,inactive

# System: not listed separately
# Experiment: Cytotoxicity counterscreen for inhibitors of SARS-CoV-2 cell entry (AID 1645845); also: nearly all actives have a fitted effect of over 50% in size
# Settings: cell viability (SARS-CoV-2 entry assay cells); series mostly up to 57.1 µM
# Procedure, shortened: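 Expi293F/hACE2 cells seeded overnight; cpd pin-transferred in DMSO, 1 h preincubation, + media, 48 h 37 C 5% CO2; ATPLite 1step luminescence; normalized to cells and no cells.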
row,SMILES,outcome
1,COc1cc2c(cc1OC)[C@@]13CCN4CC5=CCO[C@H]6CC(=O)N2[C@H]1[C@H]6[C@H]5C[C@H]43,inactive
2,C[C@]12CC[C@H]3[C@@H](CCC4=C(O)C(=O)CC[C@@H]43)[C@@H]1CC[C@@H]2OC(=O)CCC1CCCC1,inactive
3,Cc1ccccc1-n1c(CF)nc2ccc(N)cc2c1=O,inactive
4,CCCCCCCCCC(=O)O[C@H]1CC[C@H]2[C@@H]3CCC4=CC(=O)CC[C@]4(C)[C@H]3CC[C@]12C,inactive
5,CCC1(CC)C(=O)NC(=O)N(C)C1=O,inactive
6,CN1[C@H]2CC[C@@H]1[C@@H](C(=O)O)[C@@H](OC(=O)c1ccccc1)C2,inactive
7,C/C(=C\c1csc(C)n1)[C@@H]1C[C@@H]2O[C@]2(C)CCC[C@H](C)[C@H](O)[C@@H](C)C(=O)C(C)(C)[C@@H](O)CC(=O)O1,inactive
8,C[C@@H]([C@H](O)c1ccccc1)N(C)C,inactive
9,C[N+]1(C)CCCCC1COC(=O)C(O)(c1ccccc1)c1ccccc1 (centres undefined),inactive
10,CC(=O)c1c(O)c(C)c(O)c(Cc2c(O)c3c(c(C(=O)/C=C/c4ccccc4)c2O)OC(C)(C)C=C3)c1O,inactive
11,C[C@]12CC[C@H]3[C@@H](CC[C@@]45O[C@@H]4C(O)=C(C#N)C[C@]35C)[C@@H]1CC[C@@H]2O,inactive
12,Oc1ccc2c3c1O[C@H]1[C@@H](O)CC[C@@]4(O)[C@@H](C2)N(CC2CCC2)CC[C@]314,inactive
13,CCN(CC)C(=O)N[C@H]1C[C@@H]2c3cccc4[nH]cc(c34)C[C@H]2N(C)C1,inactive

# System: not listed separately
# Experiment: Primary qHTS to identify inhibitors of SARS-CoV-2 cell entry (AID 1645846); also: nearly all actives have a fitted effect of over 45% in size; also: potency is read from the fitted curve at half-maximal effect
# Settings: SARS-CoV-2 pseudovirus cell entry assay, luminescence; activity change, negative = inhibition: at 57.1 µM (top of the series) unless noted; series mostly up to 57.1 µM
# Procedure, shortened: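 Entry measured by luciferase signal 48 h after adding SARS-CoV-2-S pseudotyped MLV particles to HEK293-ACE2 cells preincubated 1 h with compounds. Normalisation: bald particles and spike particles.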
SMILES,"activity change, negative = inhibition",Potency
O=P(O)(O)C(Cl)(Cl)P(=O)(O)O,-6.21% [at 5.25 µM],
O=C/C=C/c1ccccc1,-22.2%,
COc1cc2c(cc1OC)[C@@]13CCN4CC5=CCO[C@H]6CC(=O)N2[C@H]1[C@H]6[C@H]5C[C@H]43,-18.2%,
CCC1(C)CC(=O)NC(=O)C1,-21.5% [at 114 µM],
CC[C@H](C)[C@H]1O[C@]2(C=C[C@@H]1C)C[C@@H]1C[C@@H](C/C=C(\C)[C@@H](O[C@H]3C[C@H](OC)[C@@H](O[C@H]4C[C@H](OC)[C@@H](O)[C@H](C)O4)[C@H](C)O3)[C@@H](C)/C=C/C=C3\CO[C@@H]4[C@H](O)C(C)=C[C@@H](C(=O)O1)[C@]34O)O2,,10 µM (active)
C[C@]12CC[C@H]3[C@@H](CCC4=C(O)C(=O)CC[C@@H]43)[C@@H]1CC[C@@H]2OC(=O)CCC1CCCC1,-9.8%,
Cn1sc(Cl)cc1=O,-5.28%,
Cc1ccccc1-n1c(CF)nc2ccc(N)cc2c1=O,-3.31%,
CCCCCCCCCC(=O)O[C@H]1CC[C@H]2[C@@H]3CCC4=CC(=O)CC[C@]4(C)[C@H]3CC[C@]12C,-15.3%,
O=[N+]([O-])c1ccccc1,-19.1%,
O=C(O)C(Cl)(Cl)Cl,-27.9%,
CN1[C@H]2CC[C@@H]1[C@@H](C(=O)O)[C@@H](OC(=O)c1ccccc1)C2,-21.7% [at 114 µM],
c1ccc2sc(SNC3CCCCC3)nc2c1,2.84% [at 114 µM],
C/C(=C\c1csc(C)n1)[C@@H]1C[C@@H]2O[C@]2(C)CCC[C@H](C)[C@H](O)[C@@H](C)C(=O)C(C)(C)[C@@H](O)CC(=O)O1,-75.8% and -81.1%,
C[C@@H]([C@H](O)c1ccccc1)N(C)C,-34.9%,
O=c1[nH]cc(N(CCCl)CCCl)c(=O)[nH]1,-21% [at 114 µM],
C[N+]1(C)CCCCC1COC(=O)C(O)(c1ccccc1)c1ccccc1 (centres undefined),-8.43%,
CC(C)CCC(=O)O[C@H]1CC[C@H]2[C@@H]3CCC4=CC(=O)CC[C@]4(C)[C@H]3CC[C@]12C,-25.5%,
O=C(OCCN1CCCCC1)C(O)(c1ccccc1)c1ccccc1,-28.8%,
O=S(=O)(O)c1cc(O)ccc1O,-12.6%,
CCCCCCC(=O)O[C@H]1CC[C@H]2[C@@H]3CC[C@H]4CC(=O)C=C(C)[C@]4(C)[C@H]3CC[C@]12C,-7.93%,
CCCCC[C@@H](O)C1C(=O)OC(C)[C@H](O)/C=C/C=C/C=C/C=C/C=C(\C)C(O)C(O)C(O)C[C@H](O)C[C@H](O)C[C@H](O)C[C@H](O)C[C@@H]1O (some centres undefined),-29.9%,
